Source: PubChem
Compounds with a hit are over-represented: about 19% of the library has one in this group of screens.
TDP1 cell CPT: growth inhibition of DT40 Tdp1-/-;hTDP1 cells with camptothecin (screen for TDP1 inhibitors); chicken DT40 Tdp1-/-;hTDP1 cells + 20 nM CPT, ATP luminescence, 48 h; Potency, µM (series often up to 46.2 µM), inactives show top-dose activity change, negative = growth inhibition, usual class: inhibitors; 420,000 compounds, 12% hits; AID 686979; further: nearly all actives have a fitted effect of over 55% in size
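Cell growth measured by CellTiter-Glo luminescence after a minimum 48 h, 37 C compound exposure with 20 nM CPT in Tdp1-knockout DT40 cells stably expressing hTDP1, seeded 400/well; qHTS titration format.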
KB-3-1 tox: KB-3-1 parental cell cytotoxicity | KB-3-1 viability, CellTiter-Glo ATP luminescence, 72 h | Potency, µM (highest dose often 46.1 µM), most hits filed as cytotoxic | 400,000 compounds, 1.4% hits; further: nearly all actives have a fitted effect of over 60% in size
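Screening of KB-3-1 cells (DMEM, 10% FBS, phenol-red free) ran from lowest to highest compound concentration; after 72 h at 37 °C viability was read luminescently and curves fitted.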
KB-V1 cytotox: KB-V1 MDR subline cytotoxicity; KB-V1 MDR cells viability, CellTiter-Glo, 72 h; Potency, µM (top dose mostly 46.1 µM), usual class: cytotoxic; 400,000 compounds, 3.4% hits; further: nearly all actives have a fitted effect of over 60% in size
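Cells of the MDR subline KB-V1 are plated, dosed with compound at multiple concentrations, and incubated 72 h at 37 degrees C; CellTiter-Glo is then added and luminescence read after 10 min.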
HT1080 IDH1KD tx: toxicity to HT-1080 IDH1 knockdown cells (counter line); HT-1080 IDH1 knockdown viability, ATP luminescence, 48 h; 360,000 compounds, 2% hits; Potency, µM (titrated, usually from 46.1 µM), for inactives: at the highest dose activity, negative = toxicity, actives largely listed as cytotoxic;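 further: 0% = DMSO wells and -100% = cell-free medium wells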
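Assay cells: HT-1080 with IDH1 knockdown, 750 per well, RPMI/5% FBS. Exposure: 48 h at 37 °C following 2 h pre-incubation. Read: CellTiter-Glo luminescence; fitted concentration-response, curve class assigned.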
HT1080-NT tox: kills 2HG-producing HT-1080-NT fibrosarcoma cells | Potency, µM (series often up to 46.1 µM), without a hit: at the highest dose activity, negative = less viability, actives largely listed as cytotoxic | 360,000 compounds, 1.6% hits | HT-1080-NT fibrosarcoma viability, CellTiter-Glo ATP luminescence, 48 h;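 further: NT is the 2HG producing partner of a matched IDH1 knockdown line; 0% = DMSO-treated cells and -100% = media-only wells without cells; nearly all actives have a fitted effect of over 55% in size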
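Viability by CellTiter-Glo luminescence after 48 h compound exposure at 37C of HT-1080-NT cells (750/well, RPMI, 5% FBS). % activity scaled between DMSO wells and medium-only wells, then curve-fitted and categorized by curve class.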
DT40 TDP1 no CPT: qHTS for Inhibitors of human tyrosyl-DNA phosphodiesterase 1 (TDP1): qHTS in cells in absence of CPT; DT40 Tdp1-/- hTDP1 cells, no CPT, ATP luminescence, 48 h; Potency, µM (doses to about 46.2 µM), for the others: at the highest dose activity change, negative = growth inhibition, actives largely listed as inhibitors; 420,000 compounds, 15% hits; further: nearly all actives have a fitted effect of over 55% in size
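Compound effects on proliferation are scored in DT40 Tdp1-/-;hTDP1 cells in the absence of CPT. ATP levels (CellTiter-Glo luminescence) are recorded after a ≥48 hr, 37 °C incubation.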
* = called active by the depositor; i = inactive; ? = inconclusive; · = not tested or not shown; [ ] = dose if it differs, or a comment. The call rests on the fitted dose curve; in most records, active means well fitted curve in the direction sought with a large enough effect; inconclusive means small, poorly fitted or top-dose-only effect, or another doubt; inactive means no such curve, though single readings can be large; an effect the other way counts as inactive or inconclusive. Unless noted, on the % scale 0 is the no-effect control and ±100 the full control effect; potency means the concentration at half of the fitted maximal effect.

SMILES	TDP1 cell CPT	KB-3-1 tox	KB-V1 cytotox	HT1080 IDH1KD tx	HT1080-NT tox	DT40 TDP1 no CPT
CC(C)NC(=O)c1cccc2c(-c3ccc(F)c(F)c3)coc12	?	i	i	-27.3%	-13.8%	20.6µM*
COc1ccc(-c2cccc3c2OC(CNC(=O)c2ccc4c(c2)OCO4)C3)nn1 (configuration not stated)	17.2%[9.04 µM]	·	·	·	·	-15.8%
O=C(NCCCN1CCN(c2ccc(F)cc2)CC1)Nc1ccccc1Cl	20.6µM*	i	i	·	·	?
NC(=O)c1ccc(NS(=O)(=O)c2ccc(S(=O)(=O)N3CCCC3)cc2)cc1	10.3%	i	i	4.5%	10.1%	-8.1%
COc1ccc(N/C(=N/c2nc(C)cc(C)n2)NC(=O)Nc2ccc(Cl)c(Cl)c2)c(OC)c1	-9.2%	i	i	1.4%	2.1%	-26.6%
CCN(c1ccccc1)S(=O)(=O)c1cccc(C(=O)N2CCN(S(=O)(=O)c3ccccc3)CC2)c1	?	i	?	6.2%	2.0%	?
CCNc1nc(NC(C)CC)nc(ON=C(C)C)n1 (configuration not stated)	1.6%	i	i	8.0%	15.9%	5.7%
CCN(c1ccccc1)S(=O)(=O)c1ccc(Cl)c(C(=O)N2CCCC2)c1	?	i	i	0.6%	11.9%	14.6µM*
Cc1ccc(-c2ccc(CN3C(CC(C)C)C(=O)N(Cc4cn(CCC5OCCO5)nn4)CCS3(=O)=O)cc2)cc1 (configuration not stated)	14.6µM*	?	i	18.4µM*	18.4µM*	13µM*
O=C1C2C3C=CC(C3)C2C(=O)N1c1cccc(-c2nc3ccccc3o2)c1 (configuration not stated)	-5.3%	i	i	8.6%	13.9%	-3.7%
COc1ccc(NS(=O)(=O)c2cccc(C(=O)NNC(=O)c3ccc(Br)o3)c2)cc1	-53.1%	i	i	-16.8%	-7.9%	5.8µM*
Cc1cccc(C)c1-n1nnnc1C(C1CC1)N1CCN(C/C=C/c2ccccc2)CC1 (configuration not stated)	?	i	i	?	?	?
COc1ccccc1CC(=O)Nc1cccc2ccccc12	-23.2%	i	i	-0.5%	0.0%	-24.7%
COc1ccc(N(C(=O)/C=C\C(=O)Nc2ccc(Cl)cc2)C(C(=O)NCc2ccco2)c2ccc(C)cc2)cc1 (configuration not stated)	16.4µM*	·	·	·	·	18.4µM*
FC(F)(F)c1cnc(N2CCN(C(=S)NCc3ccccc3)CC2)c(Cl)c1	?	?	i	?	-33.1%	20.6µM*
COc1ccc(N2CCN(Cc3cc(=O)oc4cc(-c5ccccc5)c(O)cc34)CC2)cc1	5.8µM*	?	?	-17.1%	-16.2%	6.51µM*
COc1ccc(Cl)cc1C(=O)CSc1nnnn1C1CCCC1	16.4µM*	i	?	-23.4%	-20.9%	18.4µM*
COc1ccc(Cn2cc(CN3CC(N4CCN(CCN(C)C)CC4)CS3(=O)=O)nn2)cc1 (configuration not stated)	-1.6%	i	i	9.3%	11.4%	-17.7%
c1ccc(-c2csc3ncnc(Sc4nnnn4-c4ccccc4)c23)cc1	?	?	i	·	·	10µM*
C=C1CCN(c2ccc(C(=O)NCCC)cc2[N+](=O)[O-])CC1	16.4µM*	i	i	5.9%	5.7%	16.4µM*
COc1cc2c(cc1OC)-c1n[nH]c(=S)n1C(C)(C)C2	7.3%	i	i	5.8%	0.6%	0.0%
CC[C@@]1(C(=O)OC)N[C@H](CN(C)C(=O)COC)[C@@H]2C(=O)N(C)C(=O)[C@@H]21	0.0%	i	i	4.3%	6.5%	-9.7%
CC(=O)c1cccc(NS(=O)(=O)c2ccc(C(=O)Nc3ccccc3)cc2)c1	18.4µM*	?	?	?	-17.6%	11.6µM*
CC(=O)Nc1cccc2cc(S(=O)(=O)O)ccc12	4.3%	i	i	17.7%	17.8%	9.9%
CCCn1c(N)c(Sc2ccccc2)c(=O)n(CCC)c1=O	?	i	13µM*	-4.8%	5.9%	14.6µM*
SMILES	TDP1 cell CPT	KB-3-1 tox	KB-V1 cytotox	HT1080 IDH1KD tx	HT1080-NT tox	DT40 TDP1 no CPT
N#Cc1ccccc1Cn1c(=O)n(-c2cccc(C(F)(F)F)c2)c(=O)c2sccc21	?	·	·	·	·	-26.5%
COc1ccccc1CNC(=O)COC(=O)C1CCN(S(=O)(=O)c2c(Cl)cccc2Cl)CC1	-1.1%	i	i	-4.1%	-1.2%	6.5%
CCOC(=O)C(=O)c1c(-c2ccc(C)cc2)nc2ccccn12	23.1µM*	i	i	-1.8%	-3.4%	?
COC(=O)c1cccc(NC(=S)NCc2ccco2)c1	16.4µM*	i	?	-0.1%	12.1%	14.6µM*
COc1ccc(OC)c(C2=NS(=O)(=O)N(C)C(C(=O)Nc3cccc(C(C)=O)c3)=C2)c1	20.6µM*	i	i	-3.3%	-4.4%	?
Cc1ncc2c(c1CNC(=O)/C=C/c1cccs1)CCN(C(=O)c1c(C)noc1C)C2	15.6%[9.04 µM]	·	·	·	·	-12.6%
CN(CCc1cn[nH]c1)Cc1nc(Cc2ccccc2)no1	14.2%	i	i	10.8%	6.6%	9.2%
COc1cc(NC(=O)c2ccc(-c3cnn(C)c3)c3ccoc23)cc(OC)c1OC	?	i	i	-3.4%	-13.1%	?
Cc1ccccc1C(=O)Nc1sc2c(c1C(=O)N1CCCCC1)CCC(C(C)(C)C)C2 (configuration not stated)	-14.6%	i	i	·	·	?
Cc1ccc(NC(=O)c2nc(S(C)(=O)=O)ncc2N(Cc2ccco2)Cc2ccco2)cc1C	?	i	i	·	·	?
COc1ccc(NC(=O)Cn2c(=O)n(Cc3nc(-c4ccccc4)no3)c(=O)c3cc4c(cc32)OCO4)c(OC)c1	-20.3%	i	i	·	·	-5.3%
COc1ccc(C(CC(=O)NCc2ccccc2)N2Cc3ccccc3C2=O)cc1 (configuration not stated)	?	·	·	·	·	23.1µM*
Cc1ccccc1Nc1nn2c(=O)c3ccccc3nc2s1	?	i	i	3.4%	4.3%	?
